Experimental data published in PubChem BioAssay (NCATS).
Measured potencies and affinities stand elsewhere. Calls of active or inactive are those of the source. The rule behind the calls is not given here.

Details: Ebola virus entry assay, green fluorescence channel
Note: 0% is about no effect.

SMILES	efficacy
Cc1c(C(=O)NCCO)[n+](=O)c2ccccc2n1[O-]	-17% (inactive)
CC(=O)OCC(COC(C)=O)OC(C)=O	12.7% (inactive)
CC(C)(Oc1ccc(Cl)cc1)C(=O)O	-14.9% (inactive)
CCCCCCCCCCCCCCCCN	-37.3% (inactive)
CC1(COc2ccc(CC3SC(=O)NC3=O)cc2)CCCCC1 (centres undefined)	-16.4% (inactive)
CCCCC(CC)CNC(=O)CC(C)OC(=O)CCC(=O)O (centres undefined)	12.2% (inactive)
COc1cc(/C=C/C(N)=O)cc(OC)c1OC	-22.5% (inactive)
CC1c2ccccc2CN1NC(=O)c1ccc(Cl)c(S(N)(=O)=O)c1 (centres undefined)	14.8% (inactive)
C[C@@H](O)[C@H]1C(=O)N2C(C(=O)O)=C(SCCN=CN)C[C@H]12	21.9% (inactive)
Cc1ccc(Nc2nccc(N(C)c3ccc4c(C)n(C)nc4c3)n2)cc1S(N)(=O)=O	37.4% (inactive)
CCNC(=O)/C=C/c1cccc(Br)c1	-12% (inactive)
CC(C)=CCC1C(=O)N(c2ccccc2)N(c2ccccc2)C1=O	-18% (inactive)
CN1C(C)(C)CCCC1(C)C	14.2% (inactive)
Oc1ccccc1C=NCc1ccccc1	-16.4% (inactive)
Nc1ccc(/C=C/c2ccc(N)cc2S(=O)(=O)O)c(S(=O)(=O)O)c1	21.3% (inactive)
Cc1cc2cc3c(C)cc(=O)oc3c(C)c2o1	-24.3% (inactive)
COP(=O)(OC)OC(c1ccc(Cl)cc1)P(=O)(OC)OC (centres undefined)	-15.4% (inactive)
CCCOC(=O)c1ccccc1	17.4% (inactive)
Nc1ccc(C(=O)Nc2ccccc2N)cc1	-27% (inactive)
Cc1cc(C)nc(NS(=O)(=O)c2ccc(N)cc2)n1	-8.79% (inactive)

SMILES	efficacy
CN(CC1(C)CCCO1)S(=O)(=O)c1ccc(Cl)c(S(N)(=O)=O)c1 (centres undefined)	-11% (inactive)
CCN(CC)CCNC(=O)COc1ccc(OC)cc1	11.4% (inactive)
Cc1c(Nc2ncccc2C(=O)O)cccc1C(F)(F)F	-17.3% (inactive)
O=C(N/N=C/c1ccc([N+](=O)[O-])o1)c1cc([N+](=O)[O-])cc([N+](=O)[O-])c1O	-16.9% (inactive)
Cc1cc(O)cc(C)c1Cl	-20.2% (inactive)
CC(=O)O[C@@H]1C(=O)O[C@@H]2[C@H]1OC(=O)[C@@H]2OC(C)=O	-16.6% (inactive)
Cn1cc(S(C)=O)c(=O)c2ccc(F)cc21 (centres undefined)	-15.1% (inactive)
Nc1nc(N)nc(-c2cc(Cl)ccc2Cl)n1	-23.5% (inactive)
NCC(=O)CCC(=O)O	-14.6% (inactive)
CNC[C@H](O)c1cccc(O)c1	-23.9% (inactive)
CCCc1ccc(OCC(=O)N2CCN(C(=O)COc3ccc(CCC)cc3OC)CC2)c(OC)c1	12.4% (inactive)
O=c1cc[nH]c(=S)[nH]1	12.4% (inactive)
CCCc1c2oc(C(=O)O)cc(=O)c2cc2c(=O)cc(C(=O)O)n(CC)c12	16% (inactive)
O=C(N/N=C/c1ccc([N+](=O)[O-])o1)c1ccc(O)cc1	14.6% (inactive)
NC[C@H]1O[C@H](O[C@H]2[C@H](O[C@@H]3O[C@H](CO)[C@@H](O)[C@H]3O)C(O)[C@H](N)C[C@@H]2N)[C@H](N)[C@@H](O)[C@@H]1O (some centres undefined)	-16% (inactive)
Oc1cccc(O)c1	-18.5% (inactive)
CC(=O)OCC(=O)[C@H]1CC[C@H]2[C@@H]3CCC4=CC(=O)CC[C@]4(C)[C@H]3CC[C@]12C	-27% (inactive)
CC(C)(Sc1cc(C(C)(C)C)c(O)c(C(C)(C)C)c1)Sc1cc(C(C)(C)C)c(O)c(C(C)(C)C)c1	-17.7% (inactive)
Cc1scc2c1N(C(=O)CN1CCN(C)CC1)c1ccccc1NC2=O	20.4% (inactive)
